Measurements: PubChem BioAssay (NCI)
Values joined by “and” are separate entries in the source; they are usually repeats but may differ in a detail not shown here. Identical values can stand only once. Compounds without any hit were thinned out: in the full panel of roughly 83,000, 20% have a hit.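 Interpretation: 100, growth as untreated; towards 0, rising growth inhibition; 0, no net growth; 0 to -100, cell death. Compounds scoring below 10 were considered active.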 Active and inactive are the calls of the source.

Test system: MDA-MB-468 breast
Assay: NCI-60 one-dose screen, 48 h (100 = growth as untreated, 0 = no growth, -100 = all killed)
Settings: 10 µM unless noted

SMILES	growth
O=C1/C(=C\c2cn(-c3ccccc3)nc2-c2ccc(-c3cccs3)cc2)CCc2ccccc21	36.1% (inactive)
c1ccc(-c2nc(N3CCCNCC3)c3nc(-c4ccccc4)oc3n2)cc1	-52.9% (active)
CC(C)NCCCNC1=C(Cl)C(=O)c2ccccc2C1=O	34.6% (inactive)
CCOc1ccccc1/C=N\Nc1ccc(S(=O)(=O)c2ccc(N/N=C/c3ccccc3OCC)cc2)cc1	96.8% (inactive)
c1ccc(-c2[nH]c3ccccc3c2-c2ccccc2)cc1	84.1% (inactive)
CCCCCCCCCC(=O)Oc1ccc(/C(=C(/C)Cc2cccc(OC)c2)c2ccc(OCCN(C)C)cc2)cc1	103% (inactive)
CCOC(=O)c1cnc2ccc(Br)cc2c1Nc1cccc(S(=O)(=O)NC)c1	90.8% (inactive)
O=S(=O)(NCCNc1nccc(-c2c(-c3cccc(O)c3)nc3occn23)n1)c1ccc(Br)cc1	26.6% (inactive)
Cn1ccnc1C(=O)/C=C/c1ccc(CC(=O)Nc2cc(F)c(F)c(F)c2)cc1	-23.4% (active)
O=C(/C=C/c1ccc(Cl)cc1)/C=C/c1cc2ccccc2[nH]c1=O	55.9% (inactive)
CCN1CCN(Cc2ccc(NC(=O)c3cccc(C#Cc4cccc5[nH]nc(N)c45)c3)cc2C(F)(F)F)CC1	-30.6% (active)
Nc1cc2c(cc1C(=O)c1cccc(F)c1)OCCO2	93.8% (inactive)
COc1ccc(/C=N/C2=C(C#N)C(c3ccccc3[N+](=O)[O-])c3ccc4ccccc4c3O2)cc1 (stereo not given)	104% (inactive)
Oc1[nH]c2ccc(Cl)cc2c1/C=c1/ccc2c(c1)N=C(c1cc(F)cc(F)c1)N=2	53% (inactive)
Cc1ccccc1NC(=O)N/C(N)=N/c1nc2ccccc2s1	1.56% (active)
O=C(CCCOc1ccc(Br)cc1)Nc1ncc(Cc2ccc(F)cc2)s1	57% (inactive)
Cc1ccc(/C=C/c2nn3c(-c4ccco4)nnc3s2)cc1	116% (inactive)
CN1C2C=CC(=O)C1C1C(=O)N(c3ccccc3)C(=O)C12 (stereo not given)	0.669% (active)
CC(C)Oc1ccc2cc(-c3nn(CC4CCNCC4)c4ncnc(N)c34)ccc2c1	84.8% (inactive) and -20% (active)
COc1ccc(C(=O)Cn2cnc3c(Nc4cc(C(=O)Nc5ccc(N6CCN(CCO)CC6)cc5)ccc4C)ncnc32)cc1	114% (inactive)

SMILES	growth
CCOC(=O)C1=C(C)NC(=O)NC1c1cccs1 (stereo not given)	102% (inactive)
COc1cc(CNS(=O)(=O)c2ccc(C)cc2)ccc1OCc1cn(-c2ccc(F)cc2)nn1	62.3% (inactive)
CC1=CC(=O)C(C(C)C)=CC1=Nc1cc(Br)c(O)c(Br)c1	44.7% (inactive)
O=C(Nc1nc(-c2ccccc2Cl)cs1)c1cc(-c2ccc(Cl)cc2)nc2ccc(Cl)cc12	89.4% (inactive)
CCN(CC)C(Cl)=Nc1ccc(Cl)cc1	103% (inactive)
Cc1cn(C2CCCCC2)c(=O)[nH]c1=O	105% (inactive)
COc1cc2nc(Cc3ccc(C)cc3)[nH]c(=O)c2cc1OC	98.8% (inactive)
Cn1ncc2ncc(-c3ccc4ncc(C#N)c(N5CCc6cc(F)c(Cl)cc65)c4c3)cc21	8.25% (active)
C/C(=C\C(=N\N=C(N)N)c1ccc(Cl)cc1)c1ccc(Cl)cc1	-92.9% (active)
COc1ccc(Br)c2c1C(=O)CC2	107% (inactive)
Fc1ccc(-n2cc(COc3ncnc4sc5c(c34)CCCC5)nn2)cc1Cl	106% (inactive)
Cc1cnc(Nc2ccc(OCCN3CCCC3)cc2)nc1NCc1ccco1	80.8% (inactive)
CCCCCCNC(=O)Oc1ccc(/C(=C(/CC)Cc2ccccc2)c2ccc(OCCN3CCCCC3)cc2)cc1	86.3% (inactive)
CC(O)c1cnc(/C=C2\SC(=S)N(Cc3ccccc3)C2=O)s1 (stereo not given)	13.8% (inactive)
CN1C(=O)N(C)C2(c3ccccc3)OC(=S)NC12c1ccccc1 (stereo not given)	112% (inactive)
O=C(CCl)Nc1cc(O)c2c(c1)C(=O)c1cccc(O)c1C2=O	-55.1% (active)
CCN(CC)CCOc1ccc(/C(=C(\C)Cc2ccc(OC)cc2)c2ccc(O)cc2)cc1	-18.7% (active)
CCNc1cc(S(=O)(=O)O)ccc1C	97.2% (inactive)
CN(C)N=Nc1nn(C(=O)Nc2ccc(Cc3ccccc3)cc2)c2ccccc12	69.2% (inactive)
Cc1nc2c(nnn2-c2ccccc2)c2nc(-c3ccc(Cl)cc3)oc(=O)c12	106% (inactive)
